Data published in PubChem BioAssay (Tox21).
Values joined by “and” are separate entries in the source; they are usually repeats but may differ in a detail not shown here. Equal entries are not always repeated. Results filed as inconclusive are left out. Active and inactive are the calls of the source. Unless noted, the call rests on the fitted dose curve; in most records, active means well fitted curve in the direction sought with a large enough effect in the repeat runs; inconclusive means weak or mixed curves; inactive means no such curve, though single readings can be large; an effect the other way counts as inactive or inconclusive.

What was measured:
[1] = qHTS assay to identify small molecule agonists of the peroxisome proliferator-activated receptor delta (PPARd) signaling pathway - cell viability counter screen (AID 743211); further: nearly all actives have a fitted effect of over 55% in size; further: potency means the concentration at half of the fitted maximal effect
Outline: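 Luminescent ATP viability assay (CellTiter-Glo, 30 min RT) in UAS-bla HEK293H cells carrying the PPAR delta reporter construct, 3000 cells/well, after a 17 h compound treatment at 37 C.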

[2] = molecular target: Peroxisome proliferator-activated receptor delta (Homo sapiens) (UniProt Q03181); assay: qHTS assay to identify small molecule agonists of the peroxisome proliferator-activated receptor delta (PPARd) signaling pathway (AID 743212; calls by dose curve)
Outline: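 Beta-lactamase reporter readout: a ratiometric FRET signal from the LiveBLAzer substrate after 2 h at room temperature. Compound exposure at 37 °C in PPARδ-bla HEK293H cells driven by an upstream activator sequence.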

[3] = qHTS assay to identify small molecule antagonists of the peroxisome proliferator-activated receptor delta (PPARd) signaling pathway - cell viability counter screen (AID 743213); further: nearly all actives have a fitted effect of over 50% in size; further: potency means the concentration at half of the fitted maximal effect
Outline: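 Luminescence from CellTiter-Glo, added after the bla read and incubated 30 min at room temperature, gives viability of HEK293H PPARd-bla cells exposed to compounds for 17 h at 37 C with 300 nM L165041.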

[4] = molecular target: Peroxisome proliferator-activated receptor delta (Homo sapiens) (UniProt Q03181); assay: qHTS assay to identify small molecule antagonists of the peroxisome proliferator-activated receptor delta (PPARd) signaling pathway (AID 743215; active means well fitted inhibition curve with a large enough effect in the signal ratio in the repeat runs, not every such curve was filed as active; the % refers to the signal ratio;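 further: cells stimulated with agonist L165041 at 300 nM final during compound exposure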; further: potency means the concentration at half of the fitted maximal effect)
Outline: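 HEK293H GeneBLAzer PPARd UAS-bla reporter cells; cpd + L165041 300 nM final, 17 h 37 C; LiveBLAzer B/G FRET substrate 2 h RT; fluorescence intensity read-out. Antagonist mode.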

[5] = qHTS assay to identify small molecule agonists of the farnesoid-X-receptor (FXR) signaling pathway - cell viability counter screen (AID 743218); further: nearly all actives have a fitted effect of over 45% in size; further: potency means the concentration at half of the fitted maximal effect
Outline: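 Luminescence from CellTiter-Glo, read after 30 min at RT, reports viability of GeneBLAzer FXR-UAS-bla HEK 293T cells treated 16 h with compounds in the wells used for the beta-lactamase reporter.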

[6] = qHTS assay to identify small molecule antagonists of the farnesoid-X-receptor (FXR) signaling pathway - cell viability counter screen (AID 743221; active means well fitted cell-killing curve with a large enough effect in the repeat runs, not every such curve was filed as active; further: nearly all actives have a fitted effect of over 50% in size; further: potency means the concentration at half of the fitted maximal effect)
Outline: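 In GeneBLAzer FXR-UAS-bla HEK 293T cells stimulated with 50 uM chenodeoxycholic acid (final), compounds acted for 16 h at 37 C. Viability was assessed afterwards by CellTiter-Glo luminescence.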

[7] = qHTS assay to identify small molecule antagonists of the vitamin D receptor (VDR) signaling pathway - cell viability counter screen (AID 743225); further: nearly all actives have a fitted effect of over 50% in size; further: potency means the concentration at half of the fitted maximal effect
Outline: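 Luminescent cell viability (CellTiter-Glo) in VDR-bla HEK 293T cells after 16 h compound exposure at 37C in the presence of 3 nM final 1-alpha,25-dihydroxy vitamin D3.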

[8] = qHTS assay to identify small molecule agonists of the NFkB signaling pathway (AID 1159509; active means well fitted curve in the direction sought with a large enough effect in the signal ratio in the repeat runs, not every such curve was filed as active; the % refers to the signal ratio; further: series mostly up to about 61 µM)
Outline: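 Pathway activation was measured in ME-180 cells stably expressing beta-lactamase under NF-kB response element control. Substrate cleavage was read as the 460/530 nm emission shift after 5 hr compound incubation.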

[9] = qHTS assay to identify small molecule agonists of the endoplasmic reticulum stress response signaling pathway - cell viability counter screen (AID 1159517; calls by dose curve;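 further: HeLa cells carrying an ER stress response element beta-lactamase reporter; series mostly up to about 61 µM; nearly all actives have a fitted effect of over 50% in size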)
Outline: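 ESRE-bla HeLa cells (1,500/well) were plated overnight at 37 C and exposed to compounds for 5 hr. After the 2 hr beta-lactamase substrate read, CellTiter-Glo went into the same wells, and luminescence was read after 30 min at room temperature.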

[10] = qHTS assay to identify small molecule antagonists of the retinoid-related orphan receptor gamma (ROR-gamma) signaling pathway - cell viability counter screen (AID 1159520); further: nearly all actives have a fitted effect of over 50% in size; further: potency means the concentration at half of the fitted maximal effect
Outline: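 Cytotoxicity was read from cellular ATP (CellTiter-Glo luminescence) after 16 hr at 37 C with 1 uM doxycycline induction. The inducer was added 2 hr after compound transfer to Tet-on ROR gamma CHO cells.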

[11] = molecular target: Nuclear receptor ROR-gamma (Homo sapiens) (UniProt P51449); assay: qHTS assay to identify small molecule antagonists of the retinoid-related orphan receptor gamma (ROR-gamma) signaling pathway (AID 1159521; further: nearly all actives have a fitted effect of over 50% in size; further: potency means the concentration at half of the fitted maximal effect)
Outline: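 CHO cells expressing RORγ under a TET-on promoter, luciferase under RORE control. Dox 1 uM final, 16 h; compounds added 2 h prior. Luminescence decrease measured.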

[12] = qHTS assay to identify small molecule agonists of the AP-1 signaling pathway - cell viability counter screen (AID 1159525; calls by dose curve; further: nearly all actives have a fitted effect of over 55% in size)
Outline: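 Intracellular ATP by Cell Titer Glo luminescence (30 min, RT) in the same ME-180 AP-1-bla wells after the 5 h compound exposure at 37 °C. Normalised to tetra n-octyl ammonium bromide and DMSO controls.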

[13] = molecular target: Bile acid receptor (Homo sapiens) (UniProt Q96RI1); assay: qHTS assay to identify small molecule antagonists of the farnesoid-X-receptor (FXR) signaling pathway (AID 743217; active means well fitted inhibition curve with a large enough effect in the signal ratio in the repeat runs, not every such curve was filed as active; the % refers to the signal ratio)
Outline: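 Read-out: beta-lactamase FRET fluorescence (LiveBLAzer B/G substrate, 2 h, room temperature) in GeneBLAzer FXR-UAS-bla HEK 293T cells. Compounds were co-dosed with 50 uM chenodeoxycholic acid (final) and incubated 16 h at 37 °C.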

[14] = molecular target: Bile acid receptor (Homo sapiens) (UniProt Q96RI1); assay: qHTS assay to identify small molecule agonists of the farnesoid-X-receptor (FXR) signaling pathway (AID 743220; active means well fitted activation curve with a large enough effect in the signal ratio in the repeat runs, not every such curve was filed as active; the % refers to the signal ratio)
Outline: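 FXR-UAS-bla HEK 293T cells carrying a UAS-driven beta-lactamase reporter were plated for 5 h at 37C/5% CO2, then exposed to DMSO-dissolved Tox21 10K compounds for 16 h at 37C. A LiveBLAzer B/G FRET substrate was loaded for 2 h at room temperature before fluorescence reading.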

[15] = qHTS assay to identify small molecule agonists of the vitamin D receptor (VDR) signaling pathway - cell viability counter screen (AID 743224); further: nearly all actives have a fitted effect of over 50% in size; further: potency means the concentration at half of the fitted maximal effect
Outline: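 Cytotoxicity counter screen: VDR-bla cells, 16 h compound exposure at 37C, 5% CO2; CellTiter-Glo luminescence, 30 min RT, same wells as bla read.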

[16] = qHTS assay to identify small molecule agonists of the endoplasmic reticulum stress response signaling pathway (AID 1159516; active means well fitted activation curve with a large enough effect in the signal ratio in the repeat runs, not every such curve was filed as active; the % refers to the signal ratio)
Outline: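 HeLa ESRE-bla reporter line; cpd 5 h, 37 C/5% CO2; LiveBLAzer B/G FRET substrate 2 h RT; ex 405, em 460/530 nm.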

[17] = qHTS assay to identify small molecule agonists of the AP-1 signaling pathway (AID 1159526; calls by dose curve; further: potency means the concentration at half of the fitted maximal effect)
[18] = molecular target: Vitamin D3 receptor (Homo sapiens) (UniProt P11473); assay: qHTS assay to identify small molecule agonists of the vitamin D receptor (VDR) signaling pathway (AID 743222; calls by dose curve)
Outline: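 Beta-lactamase reporter readout (LiveBLAzer B/G FRET, 2 h RT) in VDR-bla cells after 16 h compound treatment at 37C, 5% CO2; cells pre-incubated 4 h before pin transfer of DMSO solutions.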

[19] = molecular target: Vitamin D3 receptor (Homo sapiens) (UniProt P11473); assay: qHTS assay to identify small molecule antagonists of the vitamin D receptor (VDR) signaling pathway (AID 743223; active means well fitted inhibition curve with a large enough effect in the signal ratio in the repeat runs, not every such curve was filed as active; the % refers to the signal ratio; further: potency means the concentration at half of the fitted maximal effect)
Outline: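 Agonist 1alpha,25-dihydroxyvitamin D3 (3 nM in well) was added with each compound to VDR-bla cells preincubated 4 h. Cells stood 16 h at 37C, then FRET substrate 2 h at room temperature; fluorescence intensity recorded.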

Measured: Potency

Chain of Vitamin D3 receptor (Homo sapiens) (P11473 whole entry, looked up): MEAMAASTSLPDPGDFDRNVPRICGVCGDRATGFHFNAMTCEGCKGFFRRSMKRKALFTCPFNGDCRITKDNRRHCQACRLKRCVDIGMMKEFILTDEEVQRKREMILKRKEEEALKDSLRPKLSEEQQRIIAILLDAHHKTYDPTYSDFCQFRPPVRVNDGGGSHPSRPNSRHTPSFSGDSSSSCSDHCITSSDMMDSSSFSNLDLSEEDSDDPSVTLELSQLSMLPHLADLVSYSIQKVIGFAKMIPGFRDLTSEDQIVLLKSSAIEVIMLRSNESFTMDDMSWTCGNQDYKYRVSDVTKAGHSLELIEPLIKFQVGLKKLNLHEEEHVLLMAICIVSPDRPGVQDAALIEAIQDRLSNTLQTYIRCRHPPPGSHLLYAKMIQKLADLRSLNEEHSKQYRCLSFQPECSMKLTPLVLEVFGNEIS
Chain of Bile acid receptor (Homo sapiens) (Q96RI1 whole entry, looked up): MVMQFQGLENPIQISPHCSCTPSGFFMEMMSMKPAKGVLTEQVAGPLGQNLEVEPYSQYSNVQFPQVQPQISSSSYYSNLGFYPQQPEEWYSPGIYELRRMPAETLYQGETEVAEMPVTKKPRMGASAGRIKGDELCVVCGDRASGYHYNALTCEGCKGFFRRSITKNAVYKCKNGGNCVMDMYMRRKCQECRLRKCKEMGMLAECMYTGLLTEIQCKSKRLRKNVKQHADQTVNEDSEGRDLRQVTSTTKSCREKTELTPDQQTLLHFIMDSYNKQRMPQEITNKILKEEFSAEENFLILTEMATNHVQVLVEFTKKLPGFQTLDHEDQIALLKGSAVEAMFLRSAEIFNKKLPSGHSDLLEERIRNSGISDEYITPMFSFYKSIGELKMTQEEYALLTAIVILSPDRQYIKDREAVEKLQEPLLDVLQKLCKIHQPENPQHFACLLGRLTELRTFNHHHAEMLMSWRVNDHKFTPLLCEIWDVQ
Chain of Peroxisome proliferator-activated receptor delta (Homo sapiens) (Q03181 whole entry, looked up): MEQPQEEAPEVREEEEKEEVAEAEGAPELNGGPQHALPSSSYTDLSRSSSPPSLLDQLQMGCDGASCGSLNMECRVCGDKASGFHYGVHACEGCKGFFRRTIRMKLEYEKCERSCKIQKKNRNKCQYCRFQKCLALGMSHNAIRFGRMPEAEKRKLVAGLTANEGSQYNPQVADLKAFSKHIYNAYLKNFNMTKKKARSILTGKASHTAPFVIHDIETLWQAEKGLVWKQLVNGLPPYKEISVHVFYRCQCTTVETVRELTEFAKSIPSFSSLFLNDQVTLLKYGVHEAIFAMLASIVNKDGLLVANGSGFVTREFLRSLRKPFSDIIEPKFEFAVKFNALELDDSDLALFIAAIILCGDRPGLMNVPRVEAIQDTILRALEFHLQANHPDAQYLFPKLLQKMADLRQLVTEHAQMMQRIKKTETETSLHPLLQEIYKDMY

O=C1NC(=O)c2cc([N+](=O)[O-])ccc21
inactive: [1] | [2] | [3] | [4] | [5] | [6] | [7] | [8] | [9] | [10] | [11] | [12]

CCC(C)COC(C)=O (configuration not stated)
inactive: [1] | [2] | [3] | [4] | [13] | [5] | [14] | [6] | [15] | [7] | [8] | [16] | [10] | [11] | [12] | [17]

Cc1ccc(Cl)c(Nc2ccccc2C(=O)O)c1Cl
inactive: [1] | [3] | [13] | [5] | [14] | [6] | [15] | [7] | [8] | [9] | [10] | [12] | [17]

C=CC(C)(CCC=C(C)C)OC(=O)CC(C)C (configuration not stated)
inactive: [1] | [2] | [3] | [4] | [5] | [6] | [18] | [15] | [7] | [8] | [9] | [10] | [11] | [17]

C[C@@H]1CC(=O)NN=C1c1ccc(NN=C(C#N)C#N)cc1
active: [10] 2.98 µM and 2.11 µM | [11] 4.22 µM
inactive: [1] | [3] | [5] | [6] | [15] | [7] | [8] | [9] | [12]

CCCCCCCC/C=C\CCCCCCCCO
inactive: [1] | [2] | [3] | [4] | [5] | [6] | [18] | [19] | [15] | [7] | [8] | [9] | [10] | [11] | [12] | [17]

CC1(CN2CCC(n3c(=O)[nH]c4ccccc43)CC2)OCc2ccccc2-n2cccc21 (configuration not stated)
inactive: [4] | [6] | [19] | [7] | [8] | [16] | [12]
active: [1] 33.5 µM

CC(C)=CCC/C(C)=C/CC/C(C)=C/C(=O)OCC(=O)[C@@]1(O)CC[C@H]2[C@@H]3CCC4=CC(=O)C=C[C@]4(C)[C@H]3[C@@H](O)C[C@@]21C
active: [1] 23.7 µM | [15] 26.6 µM | [11] 6.68 µM
inactive: [8] | [9] | [10] | [12] | [17]

Oc1c(I)cc(I)c2cccnc12
active: [19] 21.3 µM
inactive: [1] | [2] | [3] | [13] | [5] | [6] | [18] | [8] | [9] | [10]

CN1CCCC(CC2c3ccccc3Sc3ccccc32)C1 (configuration not stated)
active: [1] 29.8 µM | [3] 26.6 µM | [5] 13.3 µM | [15] 26.6 µM | [7] 21.3 µM | [17] 16.9 µM
inactive: [14] | [8] | [16] | [9] | [12]

C[C@@H](O[C@H]1OCCN(Cc2n[nH]c(=O)[nH]2)[C@H]1c1ccc(F)cc1)c1cc(C(F)(F)F)cc(C(F)(F)F)c1
active: [1] 26.6 µM | [3] 26.6 µM | [4] 29.8 µM | [6] 29.8 µM | [15] 23.7 µM | [10] 26.6 µM
inactive: [2] | [14] | [8] | [16]

O=C=Nc1ccc(Cl)c(Cl)c1
inactive: [2] | [13] | [14] | [18] | [19] | [8] | [9] | [10] | [11] | [12] | [17]
active: [5] 30.4 µM
